Source: PMC8384837, “Expanding the binding specificity for RNA recognition by a PUF domain”

What follows are sequences tested against PUM1 PUF domain R4-PHA (Homo sapiens, UniProt Q14671 828-1176, N971P;Q975A) (assay: yeast three-hybrid, YBZ-1, SC-Leu-His + 0.5 mM 3-AT, 4 days). Settings: tags: N-Gal4 AD-HA kept; label: inside an RPR1-promoter hybrid RNA with tandem MS2 sites; ssRNA.
Method in brief: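 The interaction score is the log change in variant frequency from input to selection. Scores were computed in log2 with a pseudocount of 1 for absent variants, using Illumina sequencing of PCR-amplified repeat regions. The input came from four days on SC-Leu and the selection from four days on SC-Leu-His + 0.5 mM 3-AT. The cells were strain YBZ-1 (LexA–MS2 coat fusion, HIS3 reporter) co-expressing Pumilio-1 PUF domain libraries and matching RNA elements from a centromeric plasmid.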

| Sequence | binding signal |
| --- | --- |
| GGCUAGAACUAGUGGAUCCCCCGGCGCCCGGCGGCUCGAGCCCGGGUAAGUGUACAUAGUCUGCAUGCCGCCGGGCGCCAUGCCUGCAGGUCGACUCUAGAAAACAUG | 5.37 log2 enrichment (interaction score) |
| GGCUAGAACUAGUGGAUCCCCCGGCGCCCGGCGGCUCGAGCCCGGGUAAGUGUAAAUAGUCUGCAUGCCGCCGGGCGCCAUGCCUGCAGGUCGACUCUAGAAAACAUG | 6.46 log2 enrichment (interaction score) |
| GGCUAGAACUAGUGGAUCCCCCGGCGCCCGGCGGCUCGAGCCCGGGUAAGUGUAUAUAGUCUGCAUGCCGCCGGGCGCCAUGCCUGCAGGUCGACUCUAGAAAACAUG | 6.34 log2 enrichment (interaction score) |
